Assay results as given in PubChem BioAssay (NCI).
The panel holds about 83,000 compounds, 20% with a hit somewhere; the sample as a whole holds those more often.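 Cells were grown in 96-well plates and exposed to the test compound at a single concentration for 48 hours; results are reported as percent growth, with values below 10 considered active.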 A number with no mark means an inactive call. Activity calls are given as the source filed them.

These compounds were tested on CCRF-CEM leukemia (assay: NCI-60 one-dose screen, 48 h (100 = growth as untreated, 0 = no growth, -100 = all killed)). Settings: 10 µM unless noted.
Description: Growth inhibition of the CCRF-CEM human tumor cell line is measured as a screen for anti-cancer activity. Cells are grown in 96 well plates and exposed to the test compound for 48 hours. Compounds are tested at a single concentration, which is 10^-5 M for most compounds. The reported endpoint is percent growth (GI% or GIPRCNT), where numbers from 0 - 100% represent growth inhibition, and numbers from -100% - 0 represent cell death. For example, a value of 40 represents 60% growth inhibition. A value of 0 means no net growth occurred over the course of the experiment. A value of -40 indicates 40% of cells at the beginning of the experiment died by the end of the experiment. A value of -100 means all cells are dead at the end of the experiment.
NCI-60 Human Tumor Cell Lines Screen was performed using the standard one-dose NCI protocol, which is described in more detail at https://dtp.cancer.gov/discovery_development/nci-60/default.htm.
Compounds with GIPRCNT values below 10 were considered active. Activity score was based on GIPRCNT using the following formula: […]
Score is 0 for GIPRCNT values of 100 or above, 50 for GIPRCNT values of 0, and 100 for GIPRCNT values of -100.

SMILES | growth
Oc1c(C(Nc2cccc3ccccc23)c2ccccc2)ccc2cccnc12 (stereo not given) | 13.2%
COC(=O)c1ccc2c(c1)nc(-c1cc3ccccc3[nH]c1=O)n2-c1cc(C(C)(C)C)[nH]n1 | 30.3%
C=CCOc1ccc2c(C)cc(=O)oc2c1 | 96.2%
CC(C)CCSc1nc(Nc2ccccc2)c(C#N)c(-c2ccc(F)cc2)n1 | 49.3%
O=C1Nc2ccccc2/C1=C\c1nc(C2CCN(S(=O)(=O)c3ccc(F)cc3)CC2)n2ccccc12 | 95.1%
CCOC(=O)C1=C(C)NC(=S)NC1c1ccccc1 (stereo not given) | 109%
CC(C)[C@@]12C[C@@H](OC(=O)C3CO3)[C@@](C)(O1)[C@@H]1CC[C@@H](C)[C@H]1[C@@H]2OC(=O)/C=C/c1ccccc1 (stereo not given in full) | 88.5%
COc1cc(/C=C2\CN(C(=O)OC(C)(C)C)C/C(=C\c3ccc(O)c(OC)c3)C2=O)ccc1O | 101%
CC(C)(C)[Si](C)(C)OC1[C@@H](O[Si](C)(C)C(C)(C)C)[C@@H](CNC(=O)NC(=O)NC(=O)CI)O[C@H]1n1cnc2c(NC(=O)Nc3ccccc3)ncnc21 (stereo not given in full) | -38.5% (active)
COc1ccc(-c2cc(C(=O)Nc3ccc(Br)cc3)nc3[nH]c(=O)sc23)cc1 | 29.8%
C[N+](C)(C)CC(=O)N/N=C\c1ccco1 | 100%
C=C1C[C@@]2(C)C(CC[C@]3(C)C2CC=C2C4CC(C)(C)C[C@@H](OC(=O)/C(C)=C\C)[C@]4(C(=O)O)CC[C@]23C)C(C)(C)C1=O (stereo not given in full) | 2.34% (active)
CC(C)OC1OC(OC(C)C)C(OC(C)C)OC1OC(C)C (stereo not given) | 93.4%
CCCCCCCCCCCC1=NC(C)(C)CN1CCO | 23.5%
C[Si](C)(C)C(c1ccccc1)c1ccccc1 | 79.4%
COc1ccc2c(c1)sc1nc(-c3ccccc3)c(-c3cccc4ccccc34)n12 | 22.3%
COc1ncnc2[nH]cc(CN3CCN(c4ccc(F)cc4)CC3)c12 | 97.1%
N/C(=C\C(=O)n1nc(-c2ccccc2)cc1N)c1ccccc1 | 40.1%
O=C1NN(C(=O)c2ccccc2)C(c2ccc(Cl)c(Cl)c2)=C/C1=C\c1ccccc1[N+](=O)[O-] | 17.4% [6.75 µM]
C#CCO[C@H]1CC[C@H](OCC#C)[C@@H]2[C@H]1[C@H]1C[C@@H]3[C@@]4(C)CCC[C@@](C)(C(=O)OC)[C@@H]4CC[C@@]23C=C1C(C)C | -52.9% (active)

SMILES | growth
COc1ccccc1CNCCCN1C(=O)c2ccc3c4c(ccc(c24)C1=O)C(=O)N(CCCOCCCCOCCCN)C3=O | 2.11% (active)
O=c1nc(-c2ccccc2)c2cc(-c3ccc(N4CCOCC4)cc3)ccc2[nH]1 | 77.4%
COC(=O)C(Br)(C(=O)OC)C(Br)C(Br)C(Br)c1ccccc1 (stereo not given) | 0.438% (active)
O=C1Nc2ccc(Br)cc2/C1=N/c1nc(-c2ccccc2)cs1 | 101%
C#CCNc1nc(NCCNC(=O)CCl)nc(N(C)CCCCc2ccccc2)n1 | 23.8%
COc1ccc(C2=NNC(c3ccc(Oc4nc5c(c(=O)n(C)c(=O)n5C)n4C)c(OC)c3)C2)cc1 (stereo not given) | 82.8%
CN1C(=O)N(C)C2C1NN=c1s/c(=C\c3ccc(C(F)(F)F)cc3)c(=O)n12 (stereo not given) | 11.7%
COc1cc2ncnc(Nc3ccc(S(=O)(=O)Nc4cc(C)on4)cc3)c2cc1OCCCN1CCN(c2ccc([N+](=O)[O-])cc2)CC1 | 99.1%
COc1cccc(/C(C)=N/NC(=O)CSc2nc3ccccc3c(=O)n2CCc2ccc(S(N)(=O)=O)cc2)c1 | 22.3%
CC(=O)O[C@@H]1CC2C(C)(C)CCCC2(C)C2=C1C(=O)C(C(C)C)=CC2=O (stereo not given in full) | 14%
COc1ccc2nc(C)cc(Sc3nc4ccccc4s3)c2c1 | 7.21% (active)
COc1ccc(/C=C/c2nc(NCCCN(C)C)c3ccccc3n2)cc1 | -44.9% (active)
CCN(CC)c1ccc(/C=N/N=C(N)N)cc1 | 36%
CC(C)c1ccc2c(c1)CCC1C2CCCC1(C)NCc1ccccc1 (stereo not given) | 48.3%
CC1=CCC2C1CC=C(C)C(CC[C@H]1[C@@](C)(O)CCC3OC(C)(C)[C@H](OC(=O)c4ccccc4)CC[C@@]31C)C2(C)C (stereo not given in full) | 99.6%
N#CCCn1cnc2c(N)ncnc21 | 96.7%
CS(=O)(=O)c1ccc(C(=O)N/N=C/c2ccccc2O)cc1 | 15.3%
CN1C(=O)C(C2=NNC(c3ccccc3C(=O)O)C2)C(=O)N(C)C1=O (stereo not given) | 96%
NNC(=O)CSc1nc2scc(-c3ccccc3)c2c(=O)n1-c1ccccc1 | 106%
CCOC(=O)C1OC2(CCCC2)OC1C(=O)OCC (stereo not given) | 86.3%
